Source: PubChem BioAssay
IL-1B inflam inh = qHTS for Inhibitors of Inflammasome Signaling: IL-1-beta AlphaLISA Primary Screen. actives 4.7% (n = 360,000). activity change, % at 57.5 µM. AID 743279, 2014. THP-1 LPS/ATP IL-1B secretion, AlphaLISA, 16 h; active compounds read low; in the data active means activity change below about -50%; inconclusive means mostly about -30% to -49%
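Secreted IL-1B measured by AlphaLISA bead assay after 16 h compound exposure of THP-1 cells; compounds (final up to 57.5 uM) added 1 h before LPS (250 ng/mL) and ATP (1.25 mM) stimulation; lower signal means less secretion.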
HT1080 IDH1KD tx = qHTS for induction of synthetic lethality in tumor cells producing 2HG: qHTS for the HT-1080-IDH1KD cell line | HT-1080 IDH1 knockdown viability, ATP luminescence, 48 h | Potency, µM (highest dose often 46.1 µM), inactives show at the highest dose activity, negative = toxicity, usual class: cytotoxic | actives 2% (n = 360,000);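 further: potency means the concentration at half of the fitted maximal effect; 0% = DMSO wells and -100% = cell-free medium wells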
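HT-1080-IDH1KD cells (IDH1 knocked down), 750/well in RPMI with 5% FBS, treated with compound 48 h at 37 degrees C. Viability by CellTiter-Glo luminescence, normalised to DMSO and no-cell wells; concentration-response curves classed.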
HT1080NT lethal = qHTS for induction of synthetic lethality in tumor cells producing 2HG: qHTS for the HT-1080-NT fibrosarcoma cell line. Potency, µM (doses to about 46.1 µM), without a hit: top-dose activity, negative = less viability, actives largely listed as cytotoxic. HT-1080-NT fibrosarcoma viability, CellTiter-Glo ATP luminescence, 48 h. actives 1.6% (n = 360,000);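 further: NT is the 2HG producing partner of a matched IDH1 knockdown line; potency means the concentration at half of the fitted maximal effect; 0% = DMSO-treated cells and -100% = media-only wells without cells; nearly all actives have a fitted effect of over 55% in size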
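750 cells/well, RPMI + 5% FBS; 2 h settle, compound pin-transfer, 48 h at 37 degrees C. CellTiter-Glo 10 min RT, luminescence. Normalized to DMSO and media-only wells.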
DT40 TDP1 no CPT = qHTS for Inhibitors of human tyrosyl-DNA phosphodiesterase 1 (TDP1): qHTS in cells in absence of CPT; DT40 Tdp1-/- hTDP1 cells, no CPT, ATP luminescence, 48 h; Potency, µM (doses to about 46.2 µM), inactives show at the highest dose activity change, negative = growth inhibition, most hits filed as inhibitors; actives 15% (n = 420,000); AID 686978, 2013; further: potency means the concentration at half of the fitted maximal effect; nearly all actives have a fitted effect of over 55% in size
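Camptothecin absent (DMSO only). Human TDP1-complemented DT40 knockout cells, 400 cells/well, 37 °C for minimum 48 hr; ATP measured via CellTiter-Glo, 30 min dark incubation, luminescence.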
DT40 TDP1 CPT = qHTS for Inhibitors of human tyrosyl-DNA phosphodiesterase 1 (TDP1): qHTS in cells in presence of CPT | chicken DT40 Tdp1-/-;hTDP1 cells + 20 nM CPT, ATP luminescence, 48 h | Potency, µM (titrated, usually from 46.2 µM), inactives show top-dose activity change, negative = growth inhibition, most hits filed as inhibitors | actives 12% (n = 420,000) | AID 686979, 2013; further: potency means the concentration at half of the fitted maximal effect; nearly all actives have a fitted effect of over 55% in size
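Chicken DT40 Tdp1-/- cells complemented with human TDP1, 400 cells/well, exposed to compounds plus 20 nM camptothecin for at least 48 h at 37 C; viability read as ATP content by CellTiter-Glo luminescence.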
* marks the source's active call; other numbers are inactive results; u = inconclusive; x = not tested or not shown. Compounds with a hit are over-represented: about 19% of the library has one in this group of screens. Unless noted, the call rests on the fitted dose curve; in most records, active means well fitted curve in the direction sought with a large enough effect; inconclusive means small, poorly fitted or top-dose-only effect, or another doubt; inactive means no such curve, though single readings can be large; an effect the other way counts as inactive or inconclusive. Unless noted, on the % scale 0 is the no-effect control and ±100 the full control effect.

SMILES	IL-1B inflam inh	HT1080 IDH1KD tx	HT1080NT lethal	DT40 TDP1 no CPT	DT40 TDP1 CPT
CCCNC(=O)C(Cc1ccc(Cl)cc1)NC(=O)c1ccc(C#N)cc1 (stereo unspecified)	14	2%	0%	u	-3%
CC(=O)Nc1ccc(CN2CCc3c([nH]c4ccccc34)C2c2ccccn2)cc1 (stereo unspecified)	-2	18µM*	23µM*	21µM*	u
CN(C)c1cc(O)c(C(=S)Nc2ccccc2)c(N(C)C)c1	5	-16%	-16%	u	16µM*
CCC1CN(S(=O)(=O)c2cc(-c3onc(C)c3C)ccc2C)c2cc(Cl)ccc2O1 (stereo unspecified)	x	x	x	15µM*	15µM*
Cc1ccc(-c2csc(=Nc3ccc(F)cc3)n2Cc2ccc3c(c2)OCO3)cc1C	x	x	x	15µM*	18µM*
O=C(Nc1ncc(Cc2cccc(Cl)c2Cl)s1)c1ccc([N+](=O)[O-])cc1	3	7%	5%	16µM*	13µM*
COc1cc2c(cc1OC)CN(C(=O)c1cc(S(=O)(=O)N3CCOCC3)ccc1Cl)CC2	-22	-2%	0%	21µM*	u
C=C1C=C(C(F)F)n2ncc(C(=O)Nc3ccc(Br)cc3C(F)(F)F)c2N1	x	x	x	-26%	14%
CCNc1nc(NC(C)C)nc(SCCOC(=O)c2ccccc2)n1	14	-8%	-7%	u	15µM*
CCOc1cc(N2CCOCC2)c(OCC)cc1NC(=O)c1ccc(OC(C)C)cc1	7	-2%	2%	21µM*	u
COc1ccc(-c2cc(C(=O)N3CCOCC3)c3ccccc3n2)cc1OC	0	-16%	-9%	-26%	-11%
O=C(Nc1cc(S(=O)(=O)Nc2ccc(Cl)cc2)ccc1O)c1ccc(S(=O)(=O)N2CCCCCC2)cc1	-1	u	-29%	21µM*	u
CCC(CO)Oc1cc(NCc2ccccc2OC)c2ncn(C(C)C)c2c1 (stereo unspecified)	28	-1%	-8%	u	u
Clc1ccc(OCc2cnc(Cl)s2)cc1	-5	21%	11%	-3%	0%
COC1=CC(=O)OC(c2ccco2)C1 (stereo unspecified)	-4	29%	26%	0%	-3%
CCOC(=O)C1CCN(S(=O)(=O)c2ccc3[nH]c4c(c3c2)CCCC4)CC1	44	25%	-11%	-19%	u
CCC(CO)Oc1cc(NCc2ccccc2F)c2ncn(C(C)C)c2c1 (stereo unspecified)	30	-2%	-8%	16µM*	21µM*
CC(NN)c1ccccc1 (stereo unspecified)	x	x	x	-11%	-7%
CN(C)CCCn1cnc2c(c1=N)C(c1ccccc1)c1ccc3ccccc3c1O2 (stereo unspecified)	-10	u	u	u	6.5µM*
CC(=O)N1CCc2cc(C(=O)CN3CCN(c4ccccn4)CC3)ccc21	29	-1%	12%	9%	12%
Cc1cc[n+](CC(=O)Nc2cccc(C)c2)cc1	2	-2%	-4%	-24%	-7%
COc1ccc(NC(=O)c2cc(-c3cc(F)ccc3OC(C)C)n[nH]2)cc1OC	-18	u	-25%	u	u
CCOC(=O)C1=C(Nc2ccc(OC)cc2)C(N)=NC1=N	59	5.2µM*	2.3µM*	1.3µM*	3.7µM*
CC1(C(=O)NS(=O)(=O)c2cccc(F)c2)CCN1C(=O)C1CCCCC1 (stereo unspecified)	-12	11%	4%	-3%	-11%
CCOc1ccc(NC2CCCCC2NS(=O)(=O)c2ccccc2)cc1 (stereo unspecified)	-7	0%	3%	-13%	-5%
SMILES	IL-1B inflam inh	HT1080 IDH1KD tx	HT1080NT lethal	DT40 TDP1 no CPT	DT40 TDP1 CPT
O=C(COC(=O)CN1C(=O)COc2ccccc21)NCc1ccc(F)cc1	0	-7%	-4%	-16%	-14%
O=C(Nc1cc(S(=O)(=O)N2CCOCC2)ccc1O)c1ccc(S(=O)(=O)N2CCCCC2)cc1	-5	2%	13%	u	u
Cc1cc(SCC(=O)N2c3ccccc3NC(=O)CC2C)nc2ccccc12 (stereo unspecified)	-9	-1%	-6%	16µM*	u
CC(=O)C[C@H](O)CC(=O)[C@H]1OC(=O)CCCCCCCCc2ccccc21	12	0%	0%	u	u
COc1ccc(C(=O)NCCNc2nc3c(C)cccc3cc2C#N)cc1	u	1%	1%	21µM*	u
Cc1nc2ccccc2n1/N=C/c1ccc([N+](=O)[O-])s1	u	u	u	5.2µM*	3.7µM*
COc1ccc(C(C[N+](=O)[O-])c2c(C)[nH]n(-c3ccccc3)c2=O)cc1 (stereo unspecified)	-52*	-24%	u	16µM*	13µM*
CCc1cc(C(=O)NNC(=O)CCl)sc1C	-28	-12%	-25%	u	15µM*
CNC(=O)c1cc(C)c(-c2ccccc2)s1	10	0%	2%	21µM*	u
CCOC(=O)C1=C(C)NC(=S)N(C=O)C1c1ccccc1 (stereo unspecified)	-12	-1%	4%	u	-15%
C[C@H](CO)N1C[C@H](C)[C@H](CN(C)C(=O)Nc2ccc(C(F)(F)F)cc2)Oc2ncc(Br)cc2C1=O	-7	-4%	-10%	u	u
COc1ccc(C(CNC(=O)COc2cc(C)c(Cl)c(C)c2)N2CCCCC2)cc1 (stereo unspecified)	u	-2%	-1%	16µM*	23µM*
COc1ccc(N2CCN(C(=O)CSc3nc(-c4ccc(C(C)C)cc4)no3)CC2)cc1	x	x	x	12µM*	18µM*
Nc1nc(N)c2c(ccc3nccc32)[nH]1	17	4.6µM*	5.8µM*	1µM*	1.8µM*
COC(=O)C1(C)CCCC2(C)C1CCC13OCC(CC21)C(O)(C(C)C)C3O (stereo unspecified)	22	11%	19%	-10%	-18%
CCOC(=O)C1(CCOc2ccccc2)CCN(Cc2cnc(C)s2)CC1	-8	-7%	-7%	21µM*	u
Cc1cccc(-c2sc(Nc3ccccc3)n[n+]2-c2ccc(F)cc2)c1	12	-29%	-17%	9.2µM*	7.3µM*
CCOc1ccc(CC(=O)NCCS(=O)(=O)N2CCN(c3ccc(OC)cc3)CC2)cc1	x	x	x	-30%	-25%
Cc1c(C(=O)Nc2ccc(F)cc2F)sc2nc3n(c(=O)c12)N=C(c1ccccc1)CS3	x	x	x	u	15µM*
O=C(c1ccccc1NS(=O)(=O)c1cccc(C(F)(F)F)c1)N1CCc2ccccc21	20	4%	3%	u	-9%
COc1ccc(CCNC(=O)c2cnn3c2NC(=C2CC2)C=C3C(F)F)cc1OC	x	x	x	13µM*	11µM*
O=C(Nc1nccs1)c1ccc2c(=O)n3c(nc2c1)CCCCC3	0	-24%	1%	16µM*	u
O=C(OCCNc1ncc(C(F)(F)F)cc1Cl)c1ccc(S(=O)(=O)N2CCOCC2)cc1	7	9%	-3%	-4%	-1%
O=C(O)c1cccc(NS(=O)(=O)c2ccc3c(c2)C(=O)c2ccccc2C3=O)c1	0	6%	1%	-10%	-9%
